Laboratory results: publication PMC11006913
Where a chain is given by its changes, count along the chain named.

Key:
Test in all cases: PBM; 200 nM protein, PBS
Settings in all cases: dsDNA, one strand shown
HOXD13 = HOXD13 (Homo sapiens, UniProt P35453 263-343, T313R)
CRX = CRX (Homo sapiens, UniProt O43186 26-111, R41L)
ALX3 = ALX3 (Homo sapiens, UniProt O95076 139-225, N203S)
NKX2-6 [1] = target: T1, NKX2-6 (Homo sapiens, UniProt A6NCS4 118-204)
T1 sequence: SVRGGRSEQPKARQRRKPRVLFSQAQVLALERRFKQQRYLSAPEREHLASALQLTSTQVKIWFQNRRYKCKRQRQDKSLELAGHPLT

NKX2-6 [2] = target: T2, NKX2-6 (Homo sapiens, UniProt A6NCS4 118-204, F151L)
T2 sequence: T1 sequence with F34L

PITX2 = PITX2 (Homo sapiens, UniProt Q99697 72-157)
VAX1 [3] = target: VAX1 (Homo sapiens, UniProt Q5SQQ9 86-172)
VAX1 [4] = target: VAX1 (Homo sapiens, UniProt Q5SQQ9 86-172, T142I)
VAX1 [5] = target: VAX1 (Homo sapiens, UniProt Q5SQQ9 86-172, K157R)
Chain of VAX1 (Homo sapiens, UniProt Q5SQQ9 86-172, K157R) (Q5SQQ9 86-172 K157R): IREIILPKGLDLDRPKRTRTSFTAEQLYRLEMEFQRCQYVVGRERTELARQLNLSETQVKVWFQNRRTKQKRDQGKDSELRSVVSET

Chain of HOXD13 (P35453 263-343 T313R): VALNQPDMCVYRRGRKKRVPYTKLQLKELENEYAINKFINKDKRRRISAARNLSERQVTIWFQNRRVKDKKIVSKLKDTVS
Chain of VAX1 (Homo sapiens, UniProt Q5SQQ9 86-172) (Q5SQQ9 86-172): as the sequence (Q5SQQ9 86-172 K157R) above, with R72K counted along it
Chain of VAX1 (Homo sapiens, UniProt Q5SQQ9 86-172, T142I) (Q5SQQ9 86-172 T142I): as the sequence (Q5SQQ9 86-172 K157R) above, with T57I, R72K counted along it
Chain of CRX (O43186 26-111 R41L): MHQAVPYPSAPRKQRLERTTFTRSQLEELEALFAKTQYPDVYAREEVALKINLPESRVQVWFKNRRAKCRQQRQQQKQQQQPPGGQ
Chain of ALX3 (O95076 139-225 N203S): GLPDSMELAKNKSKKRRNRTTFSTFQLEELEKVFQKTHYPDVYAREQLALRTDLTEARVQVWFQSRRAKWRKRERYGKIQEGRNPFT

GTTATTAA
binding signal (HOXD13): 10.7 upbm affinity estimate (log intensity, higher = more binding, comparable within an allelic series) | binding signal (CRX): 10.4 upbm affinity estimate (log intensity, higher = more binding, comparable within an allelic series) | binding signal (ALX3): 8.66 upbm affinity estimate (log intensity, higher = more binding, comparable within an allelic series)

GCCGATCC
binding signal (NKX2-6 [1]): 9.45 upbm affinity estimate (log intensity, higher = more binding, comparable within an allelic series) | binding signal (NKX2-6 [2]): 9.3 upbm affinity estimate (log intensity, higher = more binding, comparable within an allelic series)

ACGGGACT
binding signal (NKX2-6 [1]): 9.76 upbm affinity estimate (log intensity, higher = more binding, comparable within an allelic series) | binding signal (NKX2-6 [2]): 9.42 upbm affinity estimate (log intensity, higher = more binding, comparable within an allelic series)

ACCAGAGC
binding signal (NKX2-6 [1]): 9.39 upbm affinity estimate (log intensity, higher = more binding, comparable within an allelic series) | binding signal (NKX2-6 [2]): 9.5 upbm affinity estimate (log intensity, higher = more binding, comparable within an allelic series)

CGTCCTGC
binding signal (NKX2-6 [1]): 9 upbm affinity estimate (log intensity, higher = more binding, comparable within an allelic series) | binding signal (PITX2): 7.8 upbm affinity estimate (log intensity, higher = more binding, comparable within an allelic series) | binding signal (NKX2-6 [2]): 9.34 upbm affinity estimate (log intensity, higher = more binding, comparable within an allelic series)

GCATCGGC
binding signal (NKX2-6 [1]): 9.23 upbm affinity estimate (log intensity, higher = more binding, comparable within an allelic series) | binding signal (NKX2-6 [2]): 9.43 upbm affinity estimate (log intensity, higher = more binding, comparable within an allelic series)

CCGCGCGG
binding signal (NKX2-6 [1]): 9.66 upbm affinity estimate (log intensity, higher = more binding, comparable within an allelic series) | binding signal (NKX2-6 [2]): 9.56 upbm affinity estimate (log intensity, higher = more binding, comparable within an allelic series)

GCGTCGCA
binding signal (NKX2-6 [1]): 9.48 upbm affinity estimate (log intensity, higher = more binding, comparable within an allelic series) | binding signal (NKX2-6 [2]): 9.49 upbm affinity estimate (log intensity, higher = more binding, comparable within an allelic series)

CGTCGGAC
binding signal (NKX2-6 [1]): 9.07 upbm affinity estimate (log intensity, higher = more binding, comparable within an allelic series) | binding signal (NKX2-6 [2]): 9.37 upbm affinity estimate (log intensity, higher = more binding, comparable within an allelic series)

CGTCTGGC
binding signal (NKX2-6 [1]): 9.46 upbm affinity estimate (log intensity, higher = more binding, comparable within an allelic series) | binding signal (NKX2-6 [2]): 9.41 upbm affinity estimate (log intensity, higher = more binding, comparable within an allelic series)

CCGCGCAC
binding signal (NKX2-6 [1]): 9.44 upbm affinity estimate (log intensity, higher = more binding, comparable within an allelic series) | binding signal (NKX2-6 [2]): 9.51 upbm affinity estimate (log intensity, higher = more binding, comparable within an allelic series)

CAGGGTCG
binding signal (NKX2-6 [1]): 9.43 upbm affinity estimate (log intensity, higher = more binding, comparable within an allelic series) | binding signal (NKX2-6 [2]): 9.26 upbm affinity estimate (log intensity, higher = more binding, comparable within an allelic series)

CGGCGGCC
binding signal (NKX2-6 [1]): 9.64 upbm affinity estimate (log intensity, higher = more binding, comparable within an allelic series) | binding signal (NKX2-6 [2]): 9.33 upbm affinity estimate (log intensity, higher = more binding, comparable within an allelic series)

AAGTACTG
binding signal (NKX2-6 [1]): 12.7 upbm affinity estimate (log intensity, higher = more binding, comparable within an allelic series) | binding signal (NKX2-6 [2]): 10.3 upbm affinity estimate (log intensity, higher = more binding, comparable within an allelic series)

CACCGTAG
binding signal (NKX2-6 [1]): 9.56 upbm affinity estimate (log intensity, higher = more binding, comparable within an allelic series) | binding signal (NKX2-6 [2]): 9.37 upbm affinity estimate (log intensity, higher = more binding, comparable within an allelic series)

CTGTGGCC
binding signal (NKX2-6 [1]): 9.24 upbm affinity estimate (log intensity, higher = more binding, comparable within an allelic series) | binding signal (PITX2): 7.86 upbm affinity estimate (log intensity, higher = more binding, comparable within an allelic series) | binding signal (NKX2-6 [2]): 9.38 upbm affinity estimate (log intensity, higher = more binding, comparable within an allelic series)

ACACGCGG
binding signal (NKX2-6 [1]): 9.54 upbm affinity estimate (log intensity, higher = more binding, comparable within an allelic series) | binding signal (NKX2-6 [2]): 9.38 upbm affinity estimate (log intensity, higher = more binding, comparable within an allelic series)

CAGGGACG
binding signal (NKX2-6 [1]): 9.36 upbm affinity estimate (log intensity, higher = more binding, comparable within an allelic series) | binding signal (NKX2-6 [2]): 9.43 upbm affinity estimate (log intensity, higher = more binding, comparable within an allelic series)

CGGGATCC
binding signal (NKX2-6 [1]): 9.34 upbm affinity estimate (log intensity, higher = more binding, comparable within an allelic series) | binding signal (NKX2-6 [2]): 9.34 upbm affinity estimate (log intensity, higher = more binding, comparable within an allelic series)

ACGGACGA
binding signal (NKX2-6 [1]): 9.27 upbm affinity estimate (log intensity, higher = more binding, comparable within an allelic series) | binding signal (NKX2-6 [2]): 9.49 upbm affinity estimate (log intensity, higher = more binding, comparable within an allelic series)

GCCCGCGC
binding signal (NKX2-6 [1]): 9.29 upbm affinity estimate (log intensity, higher = more binding, comparable within an allelic series) | binding signal (NKX2-6 [2]): 9.27 upbm affinity estimate (log intensity, higher = more binding, comparable within an allelic series)

GGAAAGTA
binding signal (NKX2-6 [1]): 11.2 upbm affinity estimate (log intensity, higher = more binding, comparable within an allelic series) | binding signal (NKX2-6 [2]): 9.87 upbm affinity estimate (log intensity, higher = more binding, comparable within an allelic series)

CGCTCGGC
binding signal (NKX2-6 [1]): 9.08 upbm affinity estimate (log intensity, higher = more binding, comparable within an allelic series) | binding signal (VAX1 [3]): 6.93 upbm affinity estimate (log intensity, higher = more binding, comparable within an allelic series) | binding signal (NKX2-6 [2]): 9.38 upbm affinity estimate (log intensity, higher = more binding, comparable within an allelic series) | binding signal (VAX1 [4]): 6.99 upbm affinity estimate (log intensity, higher = more binding, comparable within an allelic series) | binding signal (VAX1 [5]): 6.71 upbm affinity estimate (log intensity, higher = more binding, comparable within an allelic series)

CCACAGCG
binding signal (NKX2-6 [1]): 8.94 upbm affinity estimate (log intensity, higher = more binding, comparable within an allelic series) | binding signal (NKX2-6 [2]): 9.3 upbm affinity estimate (log intensity, higher = more binding, comparable within an allelic series)

ATACTTAG
binding signal (NKX2-6 [1]): 13.1 upbm affinity estimate (log intensity, higher = more binding, comparable within an allelic series) | binding signal (NKX2-6 [2]): 10.4 upbm affinity estimate (log intensity, higher = more binding, comparable within an allelic series)

AACACGCC
binding signal (NKX2-6 [1]): 9.5 upbm affinity estimate (log intensity, higher = more binding, comparable within an allelic series) | binding signal (NKX2-6 [2]): 9.31 upbm affinity estimate (log intensity, higher = more binding, comparable within an allelic series)

AAGGGTCA
binding signal (NKX2-6 [1]): 11.8 upbm affinity estimate (log intensity, higher = more binding, comparable within an allelic series) | binding signal (NKX2-6 [2]): 10 upbm affinity estimate (log intensity, higher = more binding, comparable within an allelic series)

GACCACTC
binding signal (NKX2-6 [1]): 12.3 upbm affinity estimate (log intensity, higher = more binding, comparable within an allelic series) | binding signal (NKX2-6 [2]): 9.92 upbm affinity estimate (log intensity, higher = more binding, comparable within an allelic series)
